Compound activity: PubChem BioAssay, National Center for Advancing Translational Sciences (NCATS)
In the library only some 9.5% were active in any assay of this set; here they are far more common.
NS1 function inh: blocks influenza NS1 protein function. Potency, µM (highest dose often 46.1 µM), inactives show at the highest dose activity, positive = more growth. 270,000 compounds, 0.4% hits. AID 2326; further: actives are rising curves; nearly all actives have a fitted effect of over 50% in size
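Read-out: OD600 growth recovery of NS1-expressing budding yeast. Cells grown overnight at 30C in -URA glucose medium, washed, resuspended and diluted 1:100 in 2% galactose assay medium, pH 6.0. Same strain lacking NS1 served as positive control.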
SARS PLpro yeast: inhibitors of SARS-CoV papain-like protease in yeast; 330,000 compounds, 0.19% hits; S. cerevisiae expressing SARS-CoV PLpro, growth rescue; Potency, µM (doses to about 32.9 µM), without a hit: top-dose activity, positive = growth rescue, most hits filed as activators; further: 0% is about no effect; nearly all actives have a fitted effect of over 55% in size
RE007 growth inh: less growth of the S. pombe RE007 Vpr strain; 360,000 compounds, 0.21% hits; S. pombe RE007 Vpr strain, BacTiter-Glo ATP luminescence, 24 h; Potency, µM (top dose mostly 92.2 µM), without a hit: at the highest dose activity change, negative = less growth, usual class: inhibitors; AID 651644; active means well fitted falling curve with a large enough effect; inconclusive means small, poorly fitted or top-dose-only effect; inactive means no such curve, though single readings can be large or run the other way; further: on the % scale 0 is the no-effect control and ±100 the full control effect; nearly all actives have a fitted effect of over 50% in size
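Fission yeast RE007 carrying one integrated HIV-1 vpr copy, seeded at OD 0.01 in PMG+AL medium with 23 nL pinned compound. Grown 24 h at 30 degrees; viability read by BacTiter-Glo luminescence after 5 min.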
Pf growth 48h: P. falciparum growth inhibition at 48 hours (one generation). P. falciparum luciferase growth in erythrocytes, 48 h. Potency, µM (series often up to 28.7 µM), inactives show at the top dose activity change, negative = inhibition, most hits filed as inhibitors. 310,000 compounds, 5.9% hits; active means well fitted inhibition curve with a large enough effect; inconclusive means small, poorly fitted or top-dose-only effect, or another doubt; inactive means no such curve, though single readings can be large or run the other way; further: on the % scale 0 is the no-effect control and ±100 the full control effect
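Read-out is firefly luciferase luminescence from an integrated reporter in P. falciparum, so falling signal marks reduced parasite growth. Infected erythrocytes were at 2% hematocrit and 0.1% parasitemia (final) in Albumax-supplemented RPMI 1640.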
Pf growth 96h: inhibits malaria parasite growth, 96 h | P. falciparum luciferase reporter growth, 96 h | Potency, µM (titrated, usually from 28.7 µM), inactives show at the top dose activity change, negative = inhibition, actives largely listed as inhibitors | 320,000 compounds, 6.9% hits; active means well fitted inhibition curve with a large enough effect; inconclusive means small, poorly fitted or top-dose-only effect, or another doubt; inactive means no such curve, though single readings can be large or run the other way; further: on the % scale 0 is the no-effect control and ±100 the full control effect
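Delayed-death screen, second-generation endpoint: infected erythrocytes, 2% hematocrit, 0.05% parasitemia final; 96 hours at 37 C, 5% CO2; luciferase detection reagent; luminescence decrease equals reduced growth.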
* = called active by the depositor; i = inactive; u = inconclusive; x = no result given; [ ] = another dose, or the depositor's remark. Unless noted, the call rests on the fitted dose curve. Potency means the concentration at half of the fitted maximal effect.

SMILES	NS1 function inh	SARS PLpro yeast	RE007 growth inh	Pf growth 48h	Pf growth 96h
Cc1ccc(S(=O)(=O)N2CCN(C(=O)N3CCOCC3)C2C(C)C)cc1 (configuration not stated)	-3.1%	-0.7%	1.8%	-18.0%	11.7µM*
Cn1c(N)c(C(=O)COC(=O)C2CCC(C(C)(C)C)CC2)c(=O)n(C)c1=O (configuration not stated)	9.8%	-12.7%	17.0%	13.1µM*	x
CC1(C)Oc2c(ccc(O)c2CN2CCOCC2)C2=C1CCCC2	x	x	-16.4%	x	x
COCCN(C(=O)CSc1nnc(-c2ccccc2F)n1N)c1c(N)n(Cc2ccccc2)c(=O)[nH]c1=O	7.0%	-3.6%	3.9%	9.8%	2.6%
COc1ccc2[nH]c3c(NCCC4=CCCCC4)ncnc3c2c1	x	0.9%	-13.7%	2.9%	3.7µM*
CCCCNC(=O)c1onc(CSc2ccccc2CC)c1C(=O)O	19.2%	0.6%	3.3%	u	u
COc1ccccc1C(=O)NCCC(=O)NCc1ccncc1	x	4.9%	-3.4%	-15.6%	-16.6%
CC(C)CC(=O)NC(=S)Nc1cc(C(F)(F)F)ccc1N1CCOCC1	11.1%	3.4%	x	u	0.0%
CCC(=O)NC(c1cccs1)c1ccc2cccnc2c1O (configuration not stated)	-43.6%	-6.9%	u	2.33µM*	u
O=C1NC[C@H](CC2CCCCC2)N(CCc2cccc(F)c2)C1=O	x	3.3%	8.0%	u	u
COC(=O)c1ccc(S(=O)(=O)NNC(=O)COc2ccc(C)cc2)cc1	5.6%	u	23.0%	22.5%	5.22µM*
Cc1nc([N+](=O)[O-])c(C(=O)OCc2ccccc2)n1C	x	0.5%	-13.8%	45.4%	u
COc1ccc(C(C(=O)NCC2CCCO2)N(Cc2ccccc2)C(=O)CNC(=O)c2ccco2)cc1OC (configuration not stated)	0.2%	0.7%	-3.5%	2.8%	-2.7%
COc1ccc(C(C(=O)NC2CCCCC2)N(Cc2cccnc2)C(=O)c2snc(C(N)=O)c2N)cc1 (configuration not stated)	-3.8%	-2.4%	3.7%	u	58.6%
Oc1c(C(Nc2nccs2)c2ccc(C(F)(F)F)cc2)ccc2cccnc12 (configuration not stated)	x	-26.4%	-19.0%	0.37µM*	-72.9%
O=C(NCCCn1ccnc1)C(=O)NCc1ccc(Cl)cc1	3.7%	-2.4%	-9.4%	-28.2%	-19.8%
CC(=O)c1ccc(N2CCN(C(=O)c3cccs3)CC2)c(F)c1	-0.9%	-3.6%	-19.7%	u	u
CC1=CC(C2CC(=O)N(c3ccc(C)cc3)C2=O)CC2C(=O)N(c3ccc(C)cc3)C(=O)C12 (configuration not stated)	-1.5%	0.5%	15.4%	-16.1%	-9.3%
Cc1coc2c(C)c3oc(=O)c(CCC(=O)N4C[C@H]5C[C@@H](C4)c4cccc(=O)n4C5)c(C)c3cc12	1.6%	0.3%	-17.6%	3.29µM*	u
O=C(Nc1ccc2c(c1)OCO2)c1ccc(Cl)cc1Cl	4.9%	0.7%	-22.0%	u	u
Cc1cc(C)nc(N2Cc3ccccc3C2=N)n1	-5.1%	1.7%	-14.1%	14.7µM*	u
O=[N+]([O-])c1ccc(O)c(-c2cc(C(F)(F)F)nc(-c3ccccc3)n2)c1	-3.0%	-5.3%	-11.0%	0.37µM*	21.6%
COc1cccc(NC(=O)CN(C)S(=O)(=O)c2ccc3c(c2)CCC(=O)N3)c1	-4.1%	0.6%	2.2%	16.9%	7.38µM*
COC(=O)c1cn(NC(=O)c2ccncc2)c(=O)c2ccccc12	-8.7%	-1.4%	-5.2%	11.1%	5.86µM*
CCCCNC(=O)c1onc(CSc2ccccc2)c1C(=O)NCCCC	x	1.1%	-12.7%	u	11.7µM*
C=C(C)c1cccc(C(C)(C)NC(=O)NNC(=O)c2ccccc2O)c1	11.7%	5.4%	6.9%	0.9%	-1.4%
